D2 ag-1 = Beta-Arrestin HTS for Positive Allosteric Modulators of the Human D2 Dopamine Receptor: Agonists. D(2) dopamine receptor (Homo sapiens), P14416. DiscoveRx PathHunter D2 beta-arrestin, luminescence, 90 min; 100% = 57 uM dopamine signal. activation, % (no concentration beside the values). 360,000 compounds, 0.084% hits; in the data active = activation above about 40%; inconclusive = between about 15% and that limit
Target sequence (P14416 whole entry, looked up): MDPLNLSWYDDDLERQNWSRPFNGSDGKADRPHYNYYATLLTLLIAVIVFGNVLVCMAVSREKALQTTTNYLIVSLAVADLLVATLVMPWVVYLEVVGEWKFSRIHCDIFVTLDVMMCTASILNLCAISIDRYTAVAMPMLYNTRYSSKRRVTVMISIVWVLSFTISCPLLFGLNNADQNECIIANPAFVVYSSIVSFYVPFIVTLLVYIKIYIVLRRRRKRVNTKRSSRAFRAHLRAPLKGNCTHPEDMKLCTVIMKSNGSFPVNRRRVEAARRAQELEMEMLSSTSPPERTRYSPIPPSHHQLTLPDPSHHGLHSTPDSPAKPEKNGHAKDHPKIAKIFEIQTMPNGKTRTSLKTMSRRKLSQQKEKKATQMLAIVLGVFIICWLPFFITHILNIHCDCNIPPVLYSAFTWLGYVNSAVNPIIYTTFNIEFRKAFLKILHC
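Agonist mode: compounds alone added to overnight-plated D2 PathHunter cells for 90 min at 37 C, with 57 uM final dopamine (EC100) defining full response. Beta-arrestin recruitment detected by chemiluminescent reagent, read after 1 h at ambient temperature.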
D2 antagonist = HTS Assay for Allosteric Antagonists of the Human D2 Dopamine Receptor: Primary Screen for Antagonists; HEK293 TREx D2 cells, calcium flux, dopamine EC80; inhibition, % at 10 µM; 340,000 compounds, 2% hits; AID 485344, 2010; in the data active = inhibition above about 30%; inactive = below that, where a call was filed; note: 0% is about no effect
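Overnight-induced (tetracycline, 30 C) HEK293 T-REx cells carrying force-coupled D2 receive a no-wash calcium dye, then compound, then EC80 dopamine at 180 s; signals are read kinetically throughout.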
D2 PAM-1 = Beta-Arrestin HTS for Positive Allosteric Modulators of the Human D2 Dopamine Receptor: Potentiators; D(2) dopamine receptor (Homo sapiens), P14416; AID 624464, 2012; DiscoveRx D2 beta-arrestin cells, luminescence, 90 min; 100% = 57 uM dopamine signal; 360,000 compounds, 0.23% hits; potentiation, % (concentration not given with the values); in the data active = potentiation above about 50%; inconclusive = mostly about 30% to 49%
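D2 cells co-treated with compound plus 50 nM dopamine (EC20) for 90 min at 37 deg C to detect potentiation. Beta-arrestin recruitment was read as enzyme-fragment luminescence after 1 h at ambient temperature. Full response was set by 57 uM dopamine.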
D2 ag-2 = HTS Assay for Allosteric Agonists of the Human D2 Dopamine Receptor: Primary Screen for Agonists | 340,000 compounds, 0.53% hits | AID 485358, 2010 | activation, % at 2 µM | HEK293 T-REx D2 cells, calcium flux agonist mode;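 active = activation over 3 SD above normal in the single-dose calcium agonist read, cut at about 30% in these data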; note: 0% is about no effect
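In this primary screen, compounds producing a positive calcium signal within 180 s of addition to tetracycline-induced, force-coupled HEK293 Trex D2 cells are flagged; cells are dye-loaded with a no-wash calcium kit beforehand.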
D2 PAM-2 = HTS Assay for Positive Allosteric Modulators of the Human D2 Dopamine Receptor: Primary Screen for Potentiators; HEK293 T-REx D2, calcium flux, EC20 dopamine potentiation; AID 485347, 2010; D(2) dopamine receptor (Homo sapiens), P14416; 340,000 compounds, 0.34% hits; potentiation, % at 10 µM;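 active = potentiation over 3 SD above the plate norm, cut at about 30% in these data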; note: 0% is about no effect
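Calcium flux readout, no-wash dye, 1 read/s. Inducible HEK293 Trex D2 line, overnight 30 C. Compound alone 180 s (agonist flags), then EC20 dopamine, another 180 s to score potentiation.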
Numbers without * were called inactive; u = inconclusive; x = no result shown. Shown are actives, neighbours in structure and some others; about 2.4% of the full set was active somewhere.

SMILES	D2 ag-1	D2 antagonist	D2 PAM-1	D2 ag-2	D2 PAM-2
Cc1ccc2oc(=O)n(CCCOc3ccccc3Cl)c2c1	x	x	x	x	2.9
CCn1c(SCC(=O)N2CCC(C)CC2)nnc1-c1ccccc1O	x	x	x	-0.3	16.3
CCC(C)NC(=O)c1cnn2c(C)c3c(nc12)CCCC3 (configuration not stated)	-2.7	13.8	4.0	-1.6	32.7*
CCOC(=O)c1sc2nc(C)nc(SCC(=O)NC3CCS(=O)(=O)C3)c2c1C (configuration not stated)	3.0	-17.2	-8.1	-1.0	41.8*
Cc1ccc(Nc2cc(-c3ccccc3)nc3ncnn23)cc1	-2.7	33.5*	-7.7	-0.2	-1.4
Cn1c(=O)c2c(nc(SCC(=O)Nc3ccccc3F)n2Cc2ccc(Cl)cc2)n(C)c1=O	x	x	x	-0.3	10.8
COc1ccccc1C(CNC(=O)c1ccco1)N1CCCC1 (configuration not stated)	-5.0	37.3*	-10.3	0.7	-12.9
NC(N)=Nc1cc2ccccc2c2ccccc12	x	37.5*	x	67.8*	-19.7
Cc1cccc(-n2c3nc(=O)n(C)c(=O)c-3cc3ccc(Cl)cc32)c1C	x	x	x	-1.1	-6.7
O=C(c1cccc(Br)c1)c1nc2ccccc2[nH]c1=O	-5.9	x	-7.3	x	x
Cc1nc2ncnn2c(N2CCN(c3cccc(C(F)(F)F)c3)CC2)c1C	2.0	x	-6.5	x	x
O=C1N(CN2CCN(c3cccc(Cl)c3)CC2)c2ccccc2C12OCCCO2	-1.1	33.4*	-17.1	1.0	-21.7
COc1cc(/C=N/NC(=O)c2cccc3ccccc23)cc(OC)c1OC	-1.7	30.4*	3.3	-2.8	-11.4
O=C(CN1CCCCC1)Nc1ccc(C(F)(F)F)cc1Cl	-2.1	-28.7	1.0	-0.6	-1.4
CN(CCCNC(=O)C1CCC(=O)N1Cc1ccccc1Cl)c1ccccc1 (configuration not stated)	0.2	10.0	-4.6	-0.3	-5.0
O=C(CN1C(=O)c2ccccc2C1=O)NCCc1c[nH]c2ccccc12	-1.4	-1.1	-4.2	-0.4	6.1
Cc1ccc(-c2nnc3ccccc3c2C(=O)Nc2ccc(F)cc2)cc1	x	x	x	-0.1	-4.7
COc1cccc(C2/C(=C(\O)c3ccc4c(c3)OCCO4)C(=O)C(=O)N2Cc2cccnc2)c1 (configuration not stated)	-2.9	30.9*	-5.4	-0.1	-10.5
Cc1ccc(C(C)C)c(OCCNCc2ccccc2)c1	10.8	67.2*	-5.4	-2.4	-18.9
Cc1noc(-c2ccc(Cl)cc2)c1C(=O)O/N=C(\N)c1ccc(C(C)(C)C)cc1	47.1*	x	150.7*	x	x
N#CCCN(NC(=O)OCc1ccccc1)C(=O)OCc1ccccc1	-4.2	x	-12.9	x	x
COC(=O)C(C)n1cnc2c(nnn2-c2ccccc2)c1=O (configuration not stated)	3.1	30.5*	-3.4	-0.3	6.6
S=C1Cc2ccccc2C(c2ccc(Cl)cc2)N1 (configuration not stated)	1.3	33.0*	-4.5	-1.1	-4.3
O=C(NCc1nc2ccccc2[nH]1)C1=C[C@@H](C2CC2)C[C@@H](OCc2ccc(CO)cc2)O1	0.9	8.2	-40.1	1.8	2.4
COc1ccccc1-n1c(SCC(=O)NC2CCS(=O)(=O)C2)nc2cc([N+](=O)[O-])ccc21 (configuration not stated)	-0.1	-17.6	-1.4	0.2	-4.9
SMILES	D2 ag-1	D2 antagonist	D2 PAM-1	D2 ag-2	D2 PAM-2
CCOC(=O)c1ccc(NS(=O)(=O)c2c(C)[nH]c(C)c2C(=O)N2CCCCC2)cc1	-1.8	69.3*	7.3	1.1	-6.3
Cc1ccc(NC(=O)CC(C)S(=O)(=O)c2ccc3c(c2)NC(=O)CO3)c(C)c1 (configuration not stated)	x	x	x	-1.5	-5.3
COc1ccc(OC)c(NC(=O)C(CCSC)NS(=O)(=O)c2cccs2)c1 (configuration not stated)	1.1	32.4*	-5.3	-0.3	-1.7
O=C1CN(C(=O)COC(=O)c2ccc([N+](=O)[O-])s2)c2ccccc2N1	u	x	68.8*	x	x
CCc1cc2cccc(C)c2nc1SCC(=O)c1ccc(NC(C)=O)cc1	-1.6	46.6*	2.2	0.9	-1.0
CCOC(=O)CNC(=O)CSc1nnc(-c2ccco2)n1N	-1.5	34.3*	-0.1	0.1	-6.8
O=C(NCc1ccccc1F)c1sc2ncccc2c1-n1cccc1	x	x	x	-1.1	3.8
O=C1C(=O)N(Cc2cccnc2)C(c2cccc([N+](=O)[O-])c2)/C1=C(\O)c1ccc2c(c1)OCCO2 (configuration not stated)	2.1	2.4	-5.9	1.1	2.2
OCc1ccccc1OCCCN1CCC(Cc2ccccc2)CC1	-1.8	40.5*	-14.6	2.4	-22.4
Nc1cc(Cl)nnc1Cl	-2.4	35.8*	-0.4	0.6	7.7
COc1ccc(N2CCN(c3nc(Nc4ccc(F)cc4)nc(OC)n3)CC2)cc1	x	-22.5	x	-0.7	33.2*
CN1CCN(C(=O)C2=C[C@H](c3coc4ccccc4c3=O)C[C@H](OCCCCO)O2)CC1	-1.3	-0.3	-8.3	-0.1	1.4
O=c1c(Cc2ccc(F)cc2)c(O)ccn1CCc1ccccn1	-4.4	40.9*	-1.9	0.8	-7.0
Cc1ccccc1NC(=O)NCCCN1CCN(c2ccccc2F)CC1	x	x	x	x	-23.3
O=S(=O)(c1ccccc1)N1CCN(CC2CC3C=CC2C3)CC1 (configuration not stated)	-3.9	0.5	-8.5	-0.6	-2.2
O=C(CCC(=O)Nc1ccc(F)cc1)N/N=C/c1ccccc1O	-2.3	33.5*	-19.8	0.0	-7.5
CN1C(=O)/C(=C/c2ccc(OC(=O)c3ccco3)cc2)SC1=S	0.4	-13.3	-20.8	-3.0	1.6
COc1ccc(NC(=O)c2c(-c3ccccc3)c(-c3ccccc3)nn(C)c2=O)c(OC)c1	x	x	x	-0.6	4.9
NNC(=O)CN1C(c2cccc(Cl)c2)=Nc2ccc(Br)cc2C1c1ccccc1 (configuration not stated)	-1.1	33.9*	-42.1	0.8	-21.0
Cc1ccc(N(C(=O)c2snc(C(N)=O)c2N)C(C(=O)NC2CCCC2)c2ccncc2)cc1 (configuration not stated)	-2.1	104.8*	-1.1	0.2	-21.2
CCN(c1ccccc1)S(=O)(=O)c1ccc(F)cc1	-0.9	2.5	-5.2	-0.7	-1.9
